66 compounds from PubChem BioAssay AID1024 (Sanford-Burnham Center for Chemical Genomics, 2008) can be followed below.

Out of some 96,000 compounds screened, about 1,400 (1.5%) were called active. Shown is part of a subset that was picked to be rich in actives. Values without a mark were called inactive.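 How the source made its calls: active means activation factor of 2 or more for CYP2C9 at a 5 µM dose; inactive means the rest.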

The target in the test is Cytochrome P450 2C9 (Homo sapiens) (UniProt P11712). Kind of test: human CYP2C9 activators, primary screen, biochemical, luminescence (AID 1024).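 Further: 0 = sulfaphenazole-blocked wells and 1 = vehicle-only wells.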 As to conditions: recombinant CYP2C9, luciferin-H conversion, at 5 µM, active compounds read high, factor 1 = untreated enzyme, 0 = blocked.
Chain of Cytochrome P450 2C9 (Homo sapiens) (P11712 whole entry, looked up): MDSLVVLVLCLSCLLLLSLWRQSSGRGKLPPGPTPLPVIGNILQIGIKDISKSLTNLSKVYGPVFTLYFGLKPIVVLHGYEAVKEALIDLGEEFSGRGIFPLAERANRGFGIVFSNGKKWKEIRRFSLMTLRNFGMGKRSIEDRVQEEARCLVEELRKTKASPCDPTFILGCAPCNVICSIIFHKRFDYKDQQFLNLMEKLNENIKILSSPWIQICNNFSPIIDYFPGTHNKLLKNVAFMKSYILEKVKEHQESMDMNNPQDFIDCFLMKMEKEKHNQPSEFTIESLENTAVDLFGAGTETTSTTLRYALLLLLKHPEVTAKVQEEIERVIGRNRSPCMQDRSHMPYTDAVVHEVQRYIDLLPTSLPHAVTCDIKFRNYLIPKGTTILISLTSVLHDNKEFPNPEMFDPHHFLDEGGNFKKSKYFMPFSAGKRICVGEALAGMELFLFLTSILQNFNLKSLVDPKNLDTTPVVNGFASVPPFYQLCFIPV
In the case of `COc1ccccc1Cc1nc(-c2ccc(C)cc2)no1`, the activation factor is 0.9.

Take `Cc1c(Nc2cc(N3CCCC(C)C3)c3nonc3c2[N+](=O)[O-])c(=O)n(-c2ccccc2)n1C` (stereo unspecified): the activation factor was 0.6.

On to `CCOC(=O)N1CCN(CC(=O)c2c(C)[nH]c3ccccc23)CC1`, for which the activation factor was 1.6.

For `CCN(CC)C(=O)CSc1nnc(-c2cccc(OC)c2)o1`, the activation factor is 1.6.

For `O=C(Cc1ccc(F)cc1)NC1CCCC1`, the activation factor is 1.4.

Regarding `COC(=O)c1ccc(NC(=O)c2ccco2)cc1`, the activation factor was 0.8.

As for `COc1ccc(Cl)cc1S(=O)(=O)Nc1cccc(C(=O)O)c1`, the activation factor was 0.9.

For the compound `Cc1ccc(CNC(=O)c2ccccc2CCc2ccccc2)cc1`, the activation factor was 0.7.

As to `Cc1nc2cc(NC(=O)CSc3nc4c(C)cccc4cc3C#N)ccc2s1`, the activation factor is 0.7.

For the compound `O=S(=O)(NCc1ccccn1)c1ccc(F)cc1`, the activation factor was 1.

`COc1ccc(N(CC(=O)N/N=C/c2cccc3c2OCCO3)S(=O)(=O)c2ccc(NC(C)=O)cc2)cc1`: the activation factor was 0.2.

Take `COc1cccc(/C=N\Nc2nncc(-c3ccccc3)n2)c1`: the activation factor was 0.9.

Take `O=S(=O)(c1cccs1)N1CCc2ccccc2C1`: the activation factor is 3.1 (active).

With `Cc1cccc(-n2cnc(C(=O)Nc3cccnc3)c2)n1`, the activation factor is 0.1.

Regarding `Cc1ccc2nc(/C(C#N)=C\c3ccc(OC(=O)c4cccs4)cc3)[nH]c2c1`, the activation factor is 0.2.

With `COc1cc(-c2nc(-c3ccncc3)no2)cc(OC)c1OC`, the activation factor was 0.2.

On to `COc1ccc(S(=O)(=O)N2CCCCC2)cc1Br`, for which the activation factor is 2.1 (active).

As for `Cc1ccc(N2CCN(C3=NC(=O)/C(=C\c4cccs4)S3)CC2)cc1`, the activation factor is 2.3 (active).

On to `O=C(NCc1ccccn1)c1cc(-c2ccccc2Cl)on1`, for which the activation factor was 2.6 (active).

Take `CCOc1ccccc1Nc1nnc(SCC(=O)Nc2cc(C)on2)s1`: the activation factor was 0.9.

Take `COc1ccccc1C(=O)Nc1ccc(NC(=O)c2ccco2)c(C)c1`: the activation factor is 2.8 (active).

Take `COC(=O)C(C)N(C#N)c1nc(C)nc(C)n1` (stereo unspecified): the activation factor was 2.4 (active).

For the compound `CCOc1ccccc1NC(=O)CCc1ccc(C)o1`, the activation factor is 2.8 (active).

As for `C=CCOC(=O)C1=C(C)NC(C)=C(C(=O)OCC=C)C1c1cccs1`, the activation factor is 0.

Regarding `COc1ccc(NC(=O)c2cccc(NC(=O)c3ccco3)c2)c(OC)c1`, the activation factor is 1.5.

As to `Cc1onc(-c2c(Cl)cccc2Cl)c1C(=O)c1c[nH]c(C(=O)NC2CC2)c1`, the activation factor was 0.9.

Regarding `O=C(CN1CCOCC1)Nc1ccc(NC(=O)CN2CCOCC2)c(Cl)c1`, the activation factor is 1.

In the case of `COc1ccc(/C=C2\CCCC3C2=NN(C(=O)c2scnc2C)C3c2ccc(OC)cc2)cc1` (stereo unspecified), the activation factor is 0.2.

Turning to `O=C(COc1ccc(Br)cc1F)NC1CCN(Cc2ccccc2)CC1`, the activation factor is 0.7.

Take `CS(=O)(=O)N1CCN(C(=O)c2cc3ccccc3oc2=O)CC1`: the activation factor was 1.

Regarding `Cc1csc(=NC(=O)c2ccccc2)n1CCO`, the activation factor is 0.7.

On to `Cc1ccc(C(=O)OC2=CC(=O)CC(C)(C)C2)cc1`, for which the activation factor was 0.7.

Turning to `Cn1c(=O)c2c(nc(N3CCCCCC3)n2CC(=O)c2ccc(Br)cc2)n(C)c1=O`, the activation factor was 0.8.

With `Cc1nc(SCC(=O)N2CC(=O)Nc3ccccc32)c2c(C)c(C)sc2n1`, the activation factor is 0.4.

In the case of `Cc1cc(SCC(=O)c2ccccc2)nc(SCC(=O)c2ccccc2)n1`, the activation factor was 0.3.

With `O=C(NCCc1ccccn1)c1cc(C(=O)C2CCCCC2)c[nH]1`, the activation factor is 0.9.

For `CC(C)(C)NC(=O)NC(=O)COC(=O)CCC1CCCCC1`, the activation factor was 0.9.

On to `CNC(=O)c1csc(-c2ccccc2)n1`, for which the activation factor was 0.9.

`COc1ccc(CCNS(=O)(=O)c2ccc(F)cc2)cc1OC`: the activation factor was 0.2.

Take `O=c1c([N+](=O)[O-])cc(C(F)(F)F)cn1Cc1cccc(Cl)c1`: the activation factor was 0.8.

Take `CCOc1ccc(C(=O)Nc2cc(OC)ccc2OC)cc1`: the activation factor was 2.1 (active).

Consider `CC(C)(C)NS(=O)(=O)CC12CCC(CC1=O)C2(C)C` (stereo unspecified), for which the activation factor is 0.8.

With `CCN(CC)Cc1csc2ccc(Br)cc12`, the activation factor is 1.1.

As for `CCN(CC)S(=O)(=O)c1ccc2c3c(cccc13)C(=O)S2`, the activation factor was 1.5.

For `c1ccc(COc2ccccc2CNCc2cccnc2)cc1`, the activation factor was 1.1.

Consider `O=C(CN1CCOCC1)Nc1ccccc1`, for which the activation factor is 0.9.

Regarding `Cn1c(=O)cc(OCCCC(=O)N2CCN(Cc3ccc4c(c3)OCO4)CC2)c2ccccc21`, the activation factor was 0.9.

In the case of `O=C(Nc1cccc2ccccc12)N1CCN(Cc2ccc3c(c2)OCO3)CC1`, the activation factor was 0.6.

For the compound `CN1C2CCC1/C(=C\c1ccccc1Cl)C(=O)/C2=C\c1ccccc1Cl`, the activation factor is 1.8.

As for `Cc1ccc(N2CCN(/N=C/c3cccs3)CC2)cc1`, the activation factor is 1.1.

As for `COc1ccccc1CNC(=O)C1CCCN(S(=O)(=O)c2cccc3cccnc23)C1` (stereo unspecified), the activation factor is 2.9 (active).

`COc1ccc(S(=O)(=O)N2CCCC2)c(C)c1C`: the activation factor was 2.5 (active).

In the case of `CN=C1S/C(=C\c2ccc(Sc3ccc(Cl)cc3)o2)C(=O)N1C`, the activation factor is 0.7.

Turning to `CCCC(=O)Nc1nc2ccc(NC(=O)c3cccnc3)cc2s1`, the activation factor is 0.7.

Take `COC(=O)c1ccccc1NC(=O)Cn1nc(C(F)(F)F)c2c1CCC2`: the activation factor was 0.8.

As for `Cc1cc(C)c(S(=O)(=O)NCCCN2CCOCC2)cc1Br`, the activation factor is 2 (active).

Turning to `CCOC(=O)c1sc(C)c2c1NC(C)(c1cccc3ccccc13)NC2=O` (stereo unspecified), the activation factor is 0.

Regarding `CCCCOCCCNC(=O)c1ccccc1OCC`, the activation factor was 2.9 (active).

In the case of `Cc1ccc2c(c1)-c1c(ssc1=S)C(C)(C)N2C(=O)CN1C(=O)c2ccccc2C1=O`, the activation factor is 0.2.

For `CCOc1cc(C)c(Cl)cc1S(=O)(=O)n1nnc2ccccc21`, the activation factor was 0.6.

Regarding `Cc1ccc(S(=O)(=O)N2CCCC2C(=O)NCc2ccco2)cc1` (stereo unspecified), the activation factor is 1.5.

With `COc1cccc2cc(C(=O)N(C)C)c(=O)oc12`, the activation factor was 2 (active).

Turning to `Cc1cc(C(=O)CSc2nc(N)cc(=O)[nH]2)c(C)n1CCc1ccc(Cl)cc1`, the activation factor is 0.9.

Consider `Cc1nc(C)c(C(=O)Nc2ccc(C)c(F)c2)o1`, for which the activation factor is 1.

With `COc1ccccc1C(=O)C(O)c1ccccc1OC` (stereo unspecified), the activation factor was 1.

`Cc1ccc(C(=O)N/C(=C/c2ccco2)C(=O)NCCc2c[nH]c3ccccc23)cc1C`: the activation factor was 0.5.
